# Reference: PubChem BioAssay (EPA / NIEHS)
# Records with an inconclusive call do not appear. Activity calls are given as the source filed them. The calls were made as follows: active = hit-call score of the fitted dose curve at least 0.9, where 1 is the maximum; inconclusive = response in the unintended direction; inactive = score below 0.9.
# System: not listed separately
# Experiment: TOX21_p53_BLA_p5_viability: Viability Assessment in the Tox21 HCT-116 p53 Agonism Beta-lactamase Assay, Phase 5 (AID 2283600)
# In short: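 Cells were plated at 4000/well, rested 5 h at 37C, then given compounds in DMSO (217-fold dilution) for 16 h at 37C, 5% CO2. Following the CCF4-AM beta-lactamase read, CellTiter-Glo was added and luminescence was read after 30 min at room temperature.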
Structure (SMILES),outcome,AC50
C=CC(C)CCCC(C)(C)O (centres undefined),inactive,
c1ccc(Cc2ccccc2)cc1,inactive,
CCCO,inactive,
CCOC(=O)CC1(C)OCC(C)O1 (centres undefined),inactive,
CCCCCCCCCCCCN1CCOCC1,inactive,
CC(C)OB(OC(C)C)OC(C)C,inactive,
CCNC(=S)NCC,inactive,
O=C(O)c1ccco1,inactive,
[Cu+],inactive,
CCCCCCCCCCCCCCCCCC(=O)OCCCCCCCCCCCCCC(C)C,inactive,
CCOC(=O)C=Cc1ccccc1,inactive,
CC1=CC(=O)[C@H]2C[C@@H]1C2(C)C,inactive,
CCCCC1CCCCC(=O)O1 (centres undefined),inactive,
O=C(O)c1cc(C(=O)O)c(C(=O)O)cc1C(=O)O,inactive,
C=CC(O)CCCCC (centres undefined),inactive,
OC[C@H]1O[C@@H](O[C@H]2[C@H](O)[C@@H](O)[C@H](O)O[C@@H]2CO)[C@H](O)[C@@H](O)[C@H]1O,inactive,
CCCCN(CCO)CCO,inactive,
N=C1N=C(N)c2ccccc21,inactive,

Structure (SMILES),outcome,AC50
O=C(O)c1cccc(Cl)n1,inactive,
COC(=O)C(C)Oc1ccc(Oc2ncc(C(F)(F)F)cc2Cl)cc1 (centres undefined),inactive,
CCCCC(CC)COC(=O)COc1ccc(Cl)cc1C (centres undefined),inactive,
CC(C)(O)C(=O)c1ccc(OCCO)cc1,inactive,
CC1=CC(O)CC(C)(C)C1 (centres undefined),inactive,
CC(C)CCCC(C)(C)O,inactive,
CC(C)Cc1ccc(C(C)C(=O)O)cc1 (centres undefined),inactive,
CCC(C)C1CCCCC1=O (centres undefined),inactive,
O=S1(=O)CC(Cl)(Cl)C(Cl)(Cl)C1,,6.87 µM (active)
OC[C@@H](O)[C@H](O)[C@@H](O)[C@@H](O)CO,inactive,
C=C(C)C(=O)OCCN(C)C,inactive,
C[C@H](CCC(=O)O)[C@H]1CC[C@H]2[C@@H]3CC[C@@H]4C[C@H](O)CC[C@]4(C)[C@H]3CC[C@]12C,,16.3 µM (active)
O=Cc1ccccc1O,inactive,
CC(C)N1C(=O)c2ccccc2C1=O,inactive,
CCCCCCCCCO,inactive,
CN(C)C,inactive,
CCCCCCCCCCCCCC(=O)OCC,inactive,
C=C/C(C)=C/C/C=C(\C)CCC=C(C)C,inactive,

# Biological target: Cellular tumor antigen p53 (Homo sapiens) (UniProt P04637)
# Experiment: TOX21_p53_BLA_p4_ratio: Tox21 HCT-116 p53 Agonism Beta-lactamase Assay, Ratio, Phase 4 (AID 2283601)
# In short: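 HCT-116 p53 beta-lactamase reporter cells (4000/well) preincubated 5 h, then compound (217-fold dilution of DMSO stock) for 16 h at 37C. CCF4-AM substrate added 2 h at room temperature; 460/530 nm emission ratio fitted upward versus DMSO.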
# Sequence of Cellular tumor antigen p53 (Homo sapiens) (P04637 whole entry, looked up): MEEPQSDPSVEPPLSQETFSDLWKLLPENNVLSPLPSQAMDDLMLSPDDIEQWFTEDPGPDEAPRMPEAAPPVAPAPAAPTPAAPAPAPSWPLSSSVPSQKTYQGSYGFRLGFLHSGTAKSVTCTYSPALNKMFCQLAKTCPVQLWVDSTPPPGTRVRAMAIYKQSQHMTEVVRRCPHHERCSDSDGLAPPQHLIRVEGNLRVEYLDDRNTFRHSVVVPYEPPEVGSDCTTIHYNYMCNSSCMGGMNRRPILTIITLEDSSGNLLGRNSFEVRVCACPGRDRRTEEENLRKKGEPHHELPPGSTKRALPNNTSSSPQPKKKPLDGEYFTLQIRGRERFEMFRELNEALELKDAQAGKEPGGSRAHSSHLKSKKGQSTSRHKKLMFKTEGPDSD
Structure (SMILES),outcome,AC50
C=CC(C)CCCC(C)(C)O (centres undefined),inactive,
CCNC(=S)NCC,inactive,
N=C1N=C(N)c2ccccc21,inactive,
CC1=CC(O)CC(C)(C)C1 (centres undefined),inactive,
O=S1(=O)CC(Cl)(Cl)C(Cl)(Cl)C1,,39 µM (active)
C[C@H](CCC(=O)O)[C@H]1CC[C@H]2[C@@H]3CC[C@@H]4C[C@H](O)CC[C@]4(C)[C@H]3CC[C@]12C,inactive,
CC(C)N1C(=O)c2ccccc2C1=O,inactive,
CN(C)C,inactive,
